From PubChem
Sampled rows, rich in hits. Any-hit rate of the full collection: about 3.5%.
GPR151 ag – activators of human GPR151; PathHunter beta-arrestin GPR151 cells, luminescence; AID 1508602; activation, % at 11.2 µM; actives 1% (n = 650,000); in the data active means activation above about 4.9%;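 further: 0% = median of compound wells and 100% = cells with positive control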
TEAD-YAP inh – TEAD-YAP interaction inhibition. actives 1.4% (n = 640,000). AID 1259422. HEK-TIYL cells, TEAD-Gal4/YAP UAS-luciferase luminescence. inhibition, % at 9.12 µM; in the data active means inhibition above about 32%;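 further: 0% = median of test compound wells and 100% = reference inhibitor wells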
MITF primary – inhibitors of human MITF | AlphaScreen MITF homodimerization, bead proximity signal | inhibition, % at 2.6 µM | AID 1259374 | actives 0.91% (n = 650,000) | O75030; in the data active means inhibition above about 50%;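 further: 0% = vehicle wells with protein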
Target sequence (O75030 whole entry, looked up): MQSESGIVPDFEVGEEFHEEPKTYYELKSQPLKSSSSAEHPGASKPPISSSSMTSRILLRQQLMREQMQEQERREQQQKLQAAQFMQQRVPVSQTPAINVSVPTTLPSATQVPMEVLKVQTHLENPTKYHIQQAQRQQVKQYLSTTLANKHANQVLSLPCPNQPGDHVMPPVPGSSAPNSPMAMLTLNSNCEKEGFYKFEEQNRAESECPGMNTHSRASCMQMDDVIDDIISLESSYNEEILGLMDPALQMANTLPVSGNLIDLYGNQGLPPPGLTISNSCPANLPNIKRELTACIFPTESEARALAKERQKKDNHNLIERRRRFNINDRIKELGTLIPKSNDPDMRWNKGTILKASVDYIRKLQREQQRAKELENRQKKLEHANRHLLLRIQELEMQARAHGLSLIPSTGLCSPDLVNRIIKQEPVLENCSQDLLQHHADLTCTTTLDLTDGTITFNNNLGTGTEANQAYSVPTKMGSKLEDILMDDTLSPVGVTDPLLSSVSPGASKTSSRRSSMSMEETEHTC
FBW7 act – human FBW7 E3 ligase activation, primary screen | AlphaScreen FBW7–phospho-cyclin E peptide binding, activator screen | normalized activity (activation), % at 26.1 µM | actives 0.13% (n = 650,000); in the data active means normalized activity above about 1.9%;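 further: purified mutant Fbw7 with reduced substrate affinity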
Active calls of the source: *; . = no result given.

SMILES	GPR151 ag	TEAD-YAP inh	MITF primary	FBW7 act
c1coc(-c2cn3ccc4ccccc4c3n2)c1	-6.0	-20.3	18.4	0.3
O=C1NC(=S)N/C1=C/c1ccc(-c2cccc(Cl)c2)o1	-0.8	-34.8	0.1	0.1
Cn1c(-c2ccccc2)c(C(C[N+](=O)[O-])c2ccco2)c2ccccc21 (stereo unspecified)	1.2	54.4*	10.7	0.0
COc1ccccc1CN1CCN(C(=O)c2cccs2)CC1	-1.0	-3.0	36.2	0.0
CCN(CC)C(=O)C1CCCN(c2nc(Nc3ccc(NC(C)=O)cc3)c3ncn(C(C)C)c3n2)C1 (stereo unspecified)	-0.5	45.9*	7.4	-0.1
O=C(Nc1cccc(O)c1)c1c(O)c2c([nH]c1=O)CCCC2	1.0	55.9*	1.8	-0.1
Cc1sc2nc(CSCC(=O)NCC(F)(F)F)[nH]c(=O)c2c1C	1.9	3.1	6.7	0.0
C/C(CC(=O)Nc1ccc2c(c1)OCCO2)=N\NC(=O)c1cccc(F)c1	-2.5	-20.5	-0.5	0.0
Cc1ccc(-c2ccc(CN3CCN(C)C(CCO)C3)cc2)o1 (stereo unspecified)	1.7	-14.8	2.7	0.0
O=C1NN(c2ccc(F)c(Cl)c2)C(=O)/C1=C\c1ccc(Br)cc1	-0.5	6.8	18.8	0.7
COc1ccc(C2C(C(C)=O)=C(O)C(=O)N2c2nc3ccccc3s2)cc1 (stereo unspecified)	0.0	-52.1	-8.5	0.0
CCOc1ccc(NC(=O)C2CC(=O)N(CC)C(=Nc3ccc(C)c(C)c3)S2)cc1 (stereo unspecified)	0.4	11.5	-3.1	0.0
CCCC1=NN2C(=N)/C(=C/c3ccc(-c4cccc([N+](=O)[O-])c4)o3)C(=O)N=C2S1	0.7	0.1	2.1	-0.1
O=C1CCC(CCNCCOc2ccc(F)cc2)N1Cc1cccc(-n2cccn2)c1 (stereo unspecified)	2.5	2.6	-0.1	-0.2
CN=c1scc(-c2cccs2)n1/N=C/c1ccc[nH]1	-1.3	87.4*	17.5	-0.2
O=c1[nH]c2cc3c(cc2cc1C(c1nnnn1Cc1ccc(F)cc1)N1CCCC1)OCO3 (stereo unspecified)	1.3	2.2	-1.6	-0.3
O=C(Nc1noc2ncccc12)c1ccccc1Cl	-4.2	94.4*	-6.4	-0.5
COc1cccc(NC(=O)C(=O)N/N=C(\C)CC(=O)NC2CCCCCCC2)c1	-3.0	-50.5	2.7	0.1
Cc1cc(C(=O)N2CCc3ccccc32)n(-c2ccccc2)n1	0.6	35.0*	2.8	-0.3
COc1cc(C2CC(=O)c3c(ccc4ccccc34)N2)ccc1OCc1ccccc1 (stereo unspecified)	0.2	-15.3	18.4	0.0
CCN1CCN(c2cc(F)cc(-c3ccnc(Nc4ccc(-n5nc(C)nc5C)cc4)n3)c2)CC1	1.9	67.5*	15.5	0.6
CCC(C)Nc1nc(OC(C(F)(F)F)C(F)(F)F)nc(OC(C(F)(F)F)C(F)(F)F)n1 (stereo unspecified)	-1.6	-3.0	1.1	-0.1
N#CC1=C(N)Oc2c(sc3ccccc23)C1c1cccc([N+](=O)[O-])c1 (stereo unspecified)	1.3	53.1*	6.3	-0.1
O=C1COc2ccc(C(=O)O)cc2N1	-0.5	7.2	9.3	0.0
C1=CC2CC1CC2CN1CCN(C2CCCCC2)CC1 (stereo unspecified)	-0.1	7.4	47.9	0.0
SMILES	GPR151 ag	TEAD-YAP inh	MITF primary	FBW7 act
Cc1ccc(C(C)C)c(OCCN=Cc2c(O)n(C)c(=O)n(C)c2=O)c1	-0.6	33.4*	0.9	-0.1
COc1ccc2c(c1)N(C)/C(=C/c1cccc[n+]1C)S2	-0.9	77.4*	11.9	-0.1
C/C(=N\Nc1ccc(S(=O)(=O)Nc2ccc(Cl)cc2)cc1[N+](=O)[O-])c1ccco1	-1.3	8.3	26.1	-0.2
CC(C)c1nnc(NC(=S)NC(=O)c2ccccc2)s1	-7.6	3.4	-5.0	-0.1
COc1ccc(/C=N/NC(=O)c2cccnc2)cc1Cn1cnc([N+](=O)[O-])n1	-0.1	45.2*	10.8	0.2
Cc1occc1C(=O)Nc1ccccc1F	0.0	-11.4	10.9	0.3
O=C(CSc1nnc2ncccn12)N1CCN(C(=O)c2ccco2)CC1	1.8	-13.1	5.3	0.2
CNS(=O)(=O)c1ccc(NC(=O)C(CCSC)NC(N)=O)cc1 (stereo unspecified)	-1.2	4.7	-8.1	0.1
Cc1nn(C2CCS(=O)(=O)C2)c(Cl)c1/C=C/c1nc2ccccc2s1 (stereo unspecified)	-4.8	94.7*	-11.1	-0.1
CNC(=O)c1ccccc1Nc1cc(Nc2ccc(F)cc2OC)ncc1C(F)(F)F	-1.3	17.9	-2.3	0.4
c1ccc2cc(-c3cnn4c(NC5CCCNC5)ccnc34)ccc2c1 (stereo unspecified)	-0.3	65.1*	0.4	-0.2
CCCCC[C@@H](O)/C=C/[C@H]1C(=O)C[C@H](O)[C@@H]1C/C=C\CCCC(=O)O	4.8	.	-0.1	.
COc1ccccc1C1C(C#N)=C(N)OC2=C1C(=O)CC(c1ccccc1)C2 (stereo unspecified)	1.2	-11.5	9.3	0.0
CS(=O)(=O)c1cncnc1C1CCCN(C(=O)Cc2ccc(F)cc2)C1 (stereo unspecified)	-1.1	-13.8	10.7	0.3
CCCOCc1cc(CN2CCCCC2)c(O)c2ncccc12	4.2	71.0*	106.4*	-1.3
O=C(CSc1ccc(Sc2ccc(SCC(=O)NC3CC3)cc2)cc1)NC1CC1	0.6	34.1*	11.1	0.5
O=C(/C=C/Nc1ccc(Br)cc1F)c1ccco1	-1.7	42.8*	-7.0	0.1
COc1ccc(CCNCc2ccc(N3CCOCC3)cc2)cc1	2.7	1.7	53.2*	0.1
CCOc1ccc(OCCOCCN2CCOCC2)cc1	-1.5	2.6	49.3	0.4
CCOC(=O)c1oc2cc(OC)c(CC)cc2c(=O)c1-c1csc(-c2ccccc2)n1	-0.3	-5.1	0.0	-0.1
Clc1ccccc1N1CCN(Cc2ccco2)CC1	-0.5	-0.1	1.9	0.0
COc1ccc2oc(-c3cccc(NC(C)=O)c3)nc2c1	-8.4	40.4*	-1.8	0.0
Cc1cc(C(=O)N/N=C/c2ccc([N+](=O)[O-])o2)n[nH]1	-1.1	32.0*	22.8	0.6
COc1cc(Nc2nc(Nc3cc(OC)c(OC)c(OC)c3)c3ncn(-c4ccsc4)c3n2)cc(OC)c1OC	2.6	50.5*	1.7	0.2
CCC(=O)Nc1ccc(S(=O)(=O)Nc2nnc(CC)s2)cc1	0.3	7.8	8.3	0.2
SMILES	GPR151 ag	TEAD-YAP inh	MITF primary	FBW7 act
CCn1cnc2c(Nc3ccc(F)cc3)ncnc21	-9.8	33.9*	14.1	0.6
Cc1nnc(-c2ccc(N3CCc4ccccc4C3)c([N+](=O)[O-])c2)o1	1.4	45.3*	22.0	-0.4
Cc1ccc(CCCOC(=O)CN2CCOCC2)cc1	-1.6	-5.2	14.9	0.0
COc1ccccc1C(=O)Nc1cc(-c2nc3cc(C(C)C)ccc3o2)ccc1Cl	0.4	34.5*	-0.2	0.0
Cc1ccnc(NC(=O)C2CCCC2)c1	-0.2	-11.0	16.4	0.5
O=C(CSc1ccc(-c2ccc(-n3ccnc3)cc2)nn1)N1CCc2ccccc21	-1.1	-16.6	-35.4	2.3*
CC(=O)c1ccc(N2CCN(S(=O)(=O)c3ccc4c(c3)CC(C)N4C(C)=O)CC2)cc1 (stereo unspecified)	0.0	41.3*	-7.1	-0.1
CC1Cc2nc(SCC(=O)c3ccccc3)n(C)c(=O)c2S1 (stereo unspecified)	-0.2	-17.6	-3.1	0.2
FC(F)(F)c1cccc(-c2cnc3ccc(NCCCN4CCOCC4)nn23)c1	0.3	15.6	6.8	1.9*
